Most compounds without a hit are left out; they make up all but 6.7% or so of the library.
C diff growth: C. difficile growth inhibition; Clostridium difficile clinical isolate growth, OD600, 24 h; stronger effect = lower value; growth activity, negative = inhibition, % at 16 µg/mL (by protocol); 0.25% of 86,000 active;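 active = mean growth activity at or below -80% and every replicate also at or below -80%; inconclusive = mean at or below -80% but some replicate above -80%; inactive = mean growth activity above -80%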
T cruzi growth-1: blocks T. cruzi growth in NIH3T3 culture; T. cruzi beta-gal in NIH3T3, GalScreen luminescence, 90 h; inhibition, % at 8.34 µM; 5.9% of 77,000 active;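 active = mean inhibition above about 93%, with at least 55% of replicates each passing it, limit read from the data, passing the limit was not always enough; inconclusive = only one of those two conditions holds; inactive = neither condition holds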
Pf Dd2 inh: blocks growth of Plasmodium falciparum Dd2 parasites; P. falciparum Dd2 growth, SYBR Green, 72 h; stronger effect = lower value; activity change, % at 10 µM; 2.3% of 94,000 active; AID 1159554; in the data active = activity change below about -80%; inconclusive = no clear call, values can overlap the other calls
T cruzi growth-2: inhibitors of T. cruzi proliferation | AID 651739 | T. cruzi beta-gal in NIH3T3, GalScreen luminescence, 90 h | shares compounds with T cruzi growth-1 | 72% of 5,600 active | inhibition, % at 8.35 µM;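 active = mean replicate inhibition above about 95% and at least 55% of replicates individually reaching it, limit read from the data; inconclusive = only one of the two criteria is met; inactive = neither criterion is met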
T cruzi growth-3: blocks T. cruzi growth in NIH3T3 host cells; shares compounds with T cruzi growth-1; T. cruzi beta-gal in NIH3T3, GalScreen luminescence, 90 h; inhibition, % at 2.09 µM; 21% of 5,600 active;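 active = mean inhibition above about 95%, with at least 55% of replicates also reaching it, limit read from the data; inconclusive = meets just one of the two conditions; inactive = meets neither condition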
3T3 cytotox: NIH/3T3 (mouse) viability loss; shares compounds with T cruzi growth-1; NIH/3T3 viability, CellTiter-Glo ATP luminescence, 90 h; cytotoxicity (signal decrease), % at 8.35 µM; 14% of 5,600 active; AID 651742;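 active = mean signal decrease across replicates above about 35% based on untreated-well scatter, with enough replicates individually passing, limit read from the data; inconclusive = no rule stated though some were filed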
NIH3T3 tox 2: cytotoxicity in mouse NIH/3T3 fibroblasts; NIH/3T3 viability, CellTiter-Glo ATP luminescence, 90 h; shares compounds with T cruzi growth-1; AID 651744; 56% of 5,600 active; inhibition, % at 24.9 µM;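 active = mean loss of cell viability signal at or above a set limit, and enough replicates individually reaching it; inconclusive = meets only the mean limit or only the replicate share; inactive = meets neither condition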
A number is an active result; 0 = inactive; ? = inconclusive; - = no result shown; + = active, no number.

SMILES	C diff growth	T cruzi growth-1	Pf Dd2 inh	T cruzi growth-2	T cruzi growth-3	3T3 cytotox	NIH3T3 tox 2
Cc1ccccc1-c1ccc([C@H]2[C@H]3CN(C(=O)NC4CCCC4)CCCCN3[C@H]2CO)cc1	0	112	0	105	0	0	55
CN1CCN(C(=O)C[C@H]2C[C@@H]3c4cc(NC(=O)CC5CC5)ccc4O[C@@H]3[C@H](CO)O2)CC1	0	0	0	-	-	-	-
C[C@H](CO)N1C[C@H](C)[C@@H](CN(C)Cc2ccc3c(c2)OCO3)Oc2ccc(NC(=O)CCCCCC(=O)Nc3ccccc3N)cc2CC1=O	0	101	0	109	0	0	0
C[C@@H]1CN([C@H](C)CO)C(=O)c2cccc(NS(=O)(=O)c3ccc(F)cc3)c2O[C@H]1CN(C)Cc1ccc(C(=O)Nc2ccccc2N)cc1	0	-	0	-	-	-	-
Cc1ccccc1-c1ccc([C@@H]2[C@H]3CN(S(=O)(=O)c4cn(C)cn4)CCCCN3[C@H]2CO)cc1	0	126	0	0	0	0	26
O=C(NC1CCCCC1)N1CC(=O)N2[C@H](C1)[C@H](c1ccc(/C=C/c3ccccc3)cc1)[C@@H]2CO	0	-	0	-	-	-	-
OC[C@@H]1CC[C@@H]2O[C@H](CCc3ccc(-c4ccc(F)cc4)cc3)[C@H](n3cc(C4CC4)nn3)C[C@@H]2O1	0	-	0	-	-	-	-
COc1ccccc1CNC(=O)C[C@H]1C[C@H]2c3cc(NC(=O)NC4CCCC4)ccc3O[C@H]2[C@H](CO)O1	0	109.4	0	107.7	0	0	0
C[C@@H]1CCCCO[C@H](CN(C)S(=O)(=O)c2ccc(F)cc2)[C@H](C)CN([C@H](C)CO)C(=O)c2cc(NS(=O)(=O)c3ccc(F)cc3)ccc2O1	0	115	?	106	?	0	0
Cc1ccc(S(=O)(=O)N(C)C[C@H]2Oc3ncc(-c4ccccc4)cc3C(=O)N([C@@H](C)CO)C[C@H]2C)cc1	0	0	0	-	-	-	-
COCC(=O)Nc1ccc2c(c1)OC[C@H](C)N(Cc1cncnc1)C[C@@H](C)[C@H](OC)CN(C)C2=O	-	0	-	-	-	-	-
C[C@@H]1CCCCO[C@@H](CN(C)C(=O)Nc2ccc(C(F)(F)F)cc2)[C@H](C)CN([C@@H](C)CO)C(=O)c2cc(NC(=O)NC3CCCCC3)ccc2O1	0	?	0	101.4	0	0	0
COc1ccc(CNC(=O)C[C@@H]2C[C@@H]3c4cc(NC(=O)C5CCC5)ccc4O[C@@H]3[C@@H](CO)O2)cc1	0	0	0	-	-	-	-
CN(C)C(=O)[C@H]1[C@H](CO)[C@H]2Cn3c(ccc(C4=CCCCC4)c3=O)[C@H]2N1Cc1ccccn1	0	+	-	0	0	0	0
C[C@@H]1CN([C@@H](C)CO)C(=O)c2cc(C3=CCCCC3)cnc2O[C@@H]1CN(C)C(=O)Nc1ccccc1	0	0	-	-	-	-	-
C[C@@H]1CN([C@@H](C)CO)C(=O)c2cc(/C=C/c3ccccc3)cnc2O[C@H]1CN(C)C(=O)C1CCCCC1	0	0	0	-	-	-	-
O=C(NCC1CC1)[C@H]1[C@H](CO)[C@H]2Cn3c(ccc(C4=CCCCC4)c3=O)[C@H]2N1Cc1ccccc1F	0	98.9	0	0	0	0	66.0
COCC(=O)N1CCC2(CC1)CN(Cc1ccc3c(c1)OCO3)[C@@H](CO)c1c2c2ccc(OC)cc2n1C	0	-	0	-	-	-	-
COc1ccc(CN(C)C[C@H]2OCCCC[C@H](C)Oc3ccc(NC(=O)Nc4ccc(C(F)(F)F)cc4)cc3C(=O)N([C@H](C)CO)C[C@H]2C)cc1	0	0	0	-	-	-	-
CC(C)NC(=O)Nc1ccc2c(c1)C(=O)N([C@@H](C)CO)C[C@H](C)[C@@H](CN(C)Cc1ccc(Cl)c(Cl)c1)OCCCC[C@@H](C)O2	0	-	0	-	-	-	-
C[C@@H]1CN([C@H](C)CO)C(=O)c2cc(NS(=O)(=O)c3ccc(F)cc3)ccc2O[C@@H](C)CCCCO[C@@H]1CN(C)Cc1ccc2c(c1)OCO2	-	102	0	0	105	71	105
O=C(C1CC1)N1CCCCN2[C@@H](CO)[C@H](c3ccc(C#CC4CC4)cc3)[C@@H]2C1	0	103.2	0	0	0	0	51.6
Cc1ccc(S(=O)(=O)Nc2ccc3c(c2)C(=O)N([C@@H](C)CO)C[C@@H](C)[C@@H](CN(C)Cc2ccc(Cl)c(Cl)c2)O3)cc1	0	118.9	0	107.4	107.0	0	102.8
CN(C)CC(=O)Nc1ccc2c(c1)[C@H]1C[C@@H](CC(=O)N3CCOCC3)O[C@H](CO)[C@H]1O2	0	0	0	-	-	-	-
CO[C@H]1CN(C)C(=O)c2ccc(NC(=O)C3CCCC3)cc2OC[C@H](C)N(S(C)(=O)=O)C[C@H]1C	-	0	0	-	-	-	-
SMILES	C diff growth	T cruzi growth-1	Pf Dd2 inh	T cruzi growth-2	T cruzi growth-3	3T3 cytotox	NIH3T3 tox 2
C[C@@H]1CN([C@H](C)CO)S(=O)(=O)c2ccc(/C=C/c3ccccc3)cc2O[C@@H]1CN(C)C(=O)c1ccccc1	0	123	0	105	0	79	79
COc1ccc(S(=O)(=O)N(C)C[C@H]2Oc3ccc(NC(=O)CCCCCC(=O)Nc4ccccc4N)cc3C(=O)N([C@@H](C)CO)C[C@@H]2C)cc1	0	-	0	-	-	-	-
CC(C)CC#Cc1ccc([C@@H]2[C@@H](CO)N3CCCCN(S(=O)(=O)c4ccc(F)cc4)C[C@H]23)cc1	0	0	0	-	-	-	-
COc1ccc(-c2ccccc2[C@@H]2[C@@H](CO)N(C(=O)NC(C)C)[C@H]2C#N)cc1	0	-	0	-	-	-	-
CNC[C@H]1OCCCC[C@@H](C)Oc2ccc(NC(=O)Nc3ccc4c(c3)OCO4)cc2C(=O)N([C@H](C)CO)C[C@@H]1C	0	0	-	-	-	-	-
O=C(C[C@@H]1CC[C@H]2[C@@H](COC[C@H](O)CN2C(=O)c2ccccc2F)O1)NCc1ccc(Cl)cc1	-	0	0	-	-	-	-
CCc1csc(N2[C@H](CO)[C@H](c3ccc(-c4cccc(F)c4)cc3)[C@@H]2C#N)n1	0	0	0	-	-	-	-
C[C@H]1CN([C@@H](C)CO)S(=O)(=O)c2ccc(-c3ccncc3)cc2O[C@H]1CN(C)Cc1ccc(Oc2ccccc2)cc1	0	0	0	-	-	-	-
CN(C)Cc1cn(CC[C@H]2CC[C@@H](NS(=O)(=O)c3ccc(-c4ccccc4)cc3)[C@@H](CO)O2)nn1	-	0	0	-	-	-	-
C/C=C/c1ccc2c(c1)O[C@H](CN(C)CC1CC1)[C@H](C)CN([C@H](C)CO)S2(=O)=O	0	0	0	-	-	-	-
C[C@H]1CN([C@@H](C)CO)S(=O)(=O)c2ccc(/C=C/c3ccccc3)cc2O[C@H]1CN(C)CC1CC1	0	103	-84	106	0	0	105
C[C@H]1CN([C@@H](C)CO)C(=O)c2cccc(NS(C)(=O)=O)c2O[C@@H]1CN(C)Cc1ccc(C(F)(F)F)cc1	0	0	0	-	-	-	-
CCc1cnc(N2[C@H](CO)[C@H](c3ccc(C4=CCCCC4)cc3)[C@@H]2C#N)s1	0	103.5	0	104.5	101.7	38.0	40.0
